Data published in PubChem BioAssay AID1159580 (chemical genetic matrix, 2015).
Among all 5,500 compounds or so, about 2,000 (36%) were called active. Not shown: some 18% with an inconclusive outcome. No stated cut-off is given here; in the data, active means normalized growth mostly below about 0.91 (no sharp cut-off); inconclusive means no clear call, values can overlap the other calls; inactive means mostly above about 0.92. This is one part of the list.

Test: chemical genetic growth profiling, strain panel (AID 1159580);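 further: tested at 20 µM; growth read once vehicle control cultures reached saturation at 30 °C; 1 = growth at the plate median or of vehicle wells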
Conditions: S. cerevisiae deletion strains, growth OD

Measured: normalized growth

O=c1c(-c2ccccc2)c(O)c2cccc3c4ccccc4n1c23
active: locus YAR019C, strain CDC15, stronger effect = lower value 0.117 | locus YBL105C, strain PKC1, stronger effect = lower value 0.121 | locus YBR135W, strain CKS1, stronger effect = lower value 0.13 | locus YBR136W, strain MEC1, stronger effect = lower value 0.148 | locus YBR160W, strain CDC28, stronger effect = lower value 0.215 | locus YDL017W, strain CDC7, stronger effect = lower value 0.154 | locus YDL028C, strain MPS1, stronger effect = lower value 0.142 | locus YDL101C, strain DUN1, stronger effect = lower value 0.226 | locus YDL108W, strain KIN28, stronger effect = lower value 0.247 | locus YDL132W, strain cdc53, stronger effect = lower value 0.167 | locus YDL214C, strain PRR2, stronger effect = lower value 0.0962 | locus YDR052C, strain DBF4, stronger effect = lower value 0.344 | locus YDR054C, strain cdc34, stronger effect = lower value 0.128 | locus YDR226W, strain ADK1, stronger effect = lower value 0.523 | locus YDR477W, strain SNF1, stronger effect = lower value 0.134 | locus YER123W, strain YCK3, stronger effect = lower value 0.113 | locus YER133W, strain GLC7, stronger effect = lower value 0.105 | locus YFL009W, strain cdc4, stronger effect = lower value 0.14 | locus YFL029C, strain CAK1, stronger effect = lower value 0.115 | locus YFR003C, strain YPI1, stronger effect = lower value 0.12 | locus YFR019W, strain FAB1, stronger effect = lower value 0.118 | locus YFR028C, strain CDC14, stronger effect = lower value 0.145 | locus YGR040W, strain KSS1, stronger effect = lower value 0.124 | locus YGR052W, strain FMP48, stronger effect = lower value 0.13 | locus YGR092W, strain DBF2, stronger effect = lower value 0.11 | locus YHR030C, strain SLT2, stronger effect = lower value 0.149 | locus YHR079C, strain IRE1, stronger effect = lower value 0.143 | locus YHR082C, strain KSP1, stronger effect = lower value 0.157 | locus YHR205W, strain SCH9, stronger effect = lower value 0.0087 | locus YIL147C, strain SLN1, stronger effect = lower value 0.123 | locus YJL095W, strain BCK1, stronger effect = lower value 0.141 | locus YJL128C, strain PBS2, stronger effect = lower value 0.133 | locus YJL157C, strain FAR1, stronger effect = lower value 0.0913 | locus YJR016C, strain ILV3, stronger effect = lower value 0.168 | locus YJR066W, strain TOR1 (second series), stronger effect = lower value 0.131 | locus YJR066W, strain TOR1, stronger effect = lower value 0.135 | locus YKL048C, strain ELM1, stronger effect = lower value 0.122 | locus YKL067W, strain YNK1, stronger effect = lower value 0.0882 | locus YKL101W, strain HSL1, stronger effect = lower value 0.113 | locus YKL193C, strain SDS22, stronger effect = lower value 0.139 | locus YKL203C, strain TOR2, stronger effect = lower value 0.146 | locus YLR113W, strain HOG1, stronger effect = lower value 0.185 | locus YLR133W, strain CKI1, stronger effect = lower value 0.106 | locus YLR403W, strain SFP1, stronger effect = lower value 0.00673 | locus YML070W, strain DAK1, stronger effect = lower value 0.0964 | locus YMR001C, strain CDC5, stronger effect = lower value 0.119 | locus YMR205C, strain PFK2 (second series), stronger effect = lower value 0.1 | locus YMR277W, strain FCP1, stronger effect = lower value 0.165 | locus YNL006W, strain LST8, stronger effect = lower value 0.11 | locus YNL020C, strain ARK1, stronger effect = lower value 0.115 | locus YNL161W, strain CBK1, stronger effect = lower value 0.133 | locus YNL183C, strain NPR1, stronger effect = lower value 0.161 | locus YNL207W, strain RIO2, stronger effect = lower value 0.131 | locus YNL222W, strain SSU72, stronger effect = lower value 0.11 | locus YNL307C, strain MCK1 (second series), stronger effect = lower value 0.118 | locus YOL078W, strain AVO1, stronger effect = lower value 0.123 | locus YOL136C, strain PFK27, stronger effect = lower value 0.106 | locus YOR061W, strain CKA2, stronger effect = lower value 0.0936 | locus YOR119C, strain RIO1, stronger effect = lower value 0.146 | locus YOR231W, strain MKK1, stronger effect = lower value 0.122 | locus YOR329C, strain SCD5, stronger effect = lower value 0.12 | locus YPL031C, strain PHO85, stronger effect = lower value 0.124 | locus YPL153C, strain RAD53, stronger effect = lower value 0.109 | locus YPL204W, strain HRR25, stronger effect = lower value 0.126 | locus YPL209C, strain IPL1, stronger effect = lower value 0.129 | locus YPL256C, strain CLN2, stronger effect = lower value 0.15 | locus YPR025C, strain CCL1, stronger effect = lower value 0.149 | locus YPR106W, strain ISR1, stronger effect = lower value 0.141 | locus YPR111W, strain DBF20, stronger effect = lower value 0.147 | strain NNK1, stronger effect = lower value 0.114 | strain TSCII, stronger effect = lower value 0.112
